Screening results from PubChem.
USP30 inh = human USP30 deubiquitinase inhibition; Q70CQ3; purified USP30, Ub-rhodamine cleavage fluorescence; inhibition, % at 25 µM; 5.3% of 47,000 active; AID 1645860
USP28 inh = blocks human USP28 ubiquitin-rhodamine cleavage; purified USP28, Ub-rhodamine cleavage fluorescence, 30 min; inhibition, % at 25 µM; 3% of 47,000 active; AID 1645857
USP17 block = blocks human USP17 ubiquitin-rhodamine cleavage; A8MUK1; purified USP17, Ub-rhodamine cleavage fluorescence, 3 h; inhibition, % at 50 µM; 6.5% of 47,000 active; AID 1645855
Target sequence (A8MUK1 whole entry, looked up): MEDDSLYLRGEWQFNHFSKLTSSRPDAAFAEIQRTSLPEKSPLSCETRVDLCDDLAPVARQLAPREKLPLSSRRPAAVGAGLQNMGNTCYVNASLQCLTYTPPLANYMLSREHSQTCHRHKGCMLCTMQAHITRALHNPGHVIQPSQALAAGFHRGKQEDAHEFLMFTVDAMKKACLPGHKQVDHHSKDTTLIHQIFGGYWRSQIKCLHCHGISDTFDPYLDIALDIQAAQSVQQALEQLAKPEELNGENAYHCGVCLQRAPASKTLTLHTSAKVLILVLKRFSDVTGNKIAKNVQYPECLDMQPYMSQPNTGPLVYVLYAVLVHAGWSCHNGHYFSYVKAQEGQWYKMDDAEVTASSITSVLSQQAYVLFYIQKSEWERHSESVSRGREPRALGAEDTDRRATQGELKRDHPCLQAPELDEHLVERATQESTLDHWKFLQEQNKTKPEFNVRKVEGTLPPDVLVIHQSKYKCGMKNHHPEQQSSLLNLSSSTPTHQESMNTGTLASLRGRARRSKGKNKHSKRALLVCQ
USP8 inh = blocks human USP8 ubiquitin-rhodamine cleavage; P40818; purified USP8, Ub-rhodamine cleavage fluorescence, 30 min; inhibition, % at 20 µM; 4.2% of 47,000 active
* hit, by the source's call; i = inactive; . = no result shown. The list is not random: actives were taken first. Their share in the collection is about 14%. No stated cut-off is given here; in the data, active means inhibition above about 30%; inactive means the rest.

SMILES	USP30 inh	USP28 inh	USP17 block	USP8 inh
O=C(Nc1ncc2c(n1)CC(c1ccc(Cl)cc1)CC2=O)c1ccco1 (stereo not given)	-1	4	15	14
N=c1sccn1CC(=O)Nc1ccc(Oc2ccccc2)cc1	10	37*	1	-3
Cn1c(=O)c2ccc(C3CCCCN3S(=O)(=O)N3CCCC3)nc2n(C)c1=O (stereo not given)	17	7	0	16
Cn1nc(-c2nc(-c3ccccc3)no2)c2c1CCN(C(=O)C1CCC1)C2	6	9	2	12
CCn1c(=N)n(CCOc2ccc(F)cc2)c2ccccc21	39*	97*	6	2
COc1ccc(NS(=O)(=O)c2cccc(NC(=O)CCOc3ccccc3OC)c2)cc1	.	.	-3	7
CCn1c(=O)c(C(=O)NCc2cccc(Cl)c2)nc2cccnc21	-4	-7	.	-41
CC(C)OC(=O)c1cc2c(ccn2-c2ccc(F)cc2)n1CC(=O)NC1CCCCC1	19	18	23	23
O=C(CSc1nc2ccccc2[nH]1)N1CCN(S(=O)(=O)/C=C/c2ccccc2)CC1	31*	13	36*	23
COc1ccc(-c2noc(C3CCCN3C(=O)Nc3ccc(C)cc3C)n2)cc1 (stereo not given)	33*	15	14	15
CCCCCC(=O)C(CCCC)c1oc(=O)c(CCCC)c(O)c1CCCC (stereo not given)	25	14	30*	20
O=C(/C=C/c1ccco1)Nc1nc2n(n1)C(c1ccccc1)CC(=O)N2 (stereo not given)	-195	-31	-7	-8
O=C(NCCc1ccccn1)c1cn2ccnc(-c3ccc(F)cc3)c2n1	56*	4	21	2
COc1ccc(-c2nc(-c3nnn(Cc4ccccc4)c3C)no2)cc1OC	1	23	6	-2
COc1ccccc1N(C(=O)Nc1ccccc1)C1=NCCC1	15	46*	12	8
CCCn1c(=O)[nH]c2c(C(=O)N3CCCCC3)snc2c1=O	2	-6	-5	-4
O=C(CSc1nc2ccccc2[nH]1)Nc1ccc2c(c1)OCCO2	-66	46*	0	3
COc1ccc(S(=O)(=O)N(Cc2cccnc2)Cc2cc3ccccc3[nH]c2=O)cc1	-26	-15	-21	-37
COCC(=O)N1CCC(Oc2cc(N3CCCC3)ncn2)C1 (stereo not given)	-2	14	-7	0
O=C(NCc1cccnc1)c1cnn2c3c(cnc12)CCCC3	-11	-23	-1	0
COc1ccccc1C(=O)Nc1ccc2c(c1)NC(=O)C(C)O2 (stereo not given)	-5	-5	-14	3
CN(C)S(=O)(=O)c1ccc(C(=O)Nc2c(C#N)oc3ccccc23)cc1	26	27	51*	0
COc1ccc(-c2noc(C3CCCN3C(=O)Nc3cccc(C)c3)n2)cc1 (stereo not given)	9	10	10	2
O=C(Nc1cc(F)ccc1F)c1ccn(COc2ccc(F)c(Cl)c2)n1	70*	19	46*	23
O=C(NCc1ccc2c(c1)OCO2)c1ccc(C2SCC(=O)N2Cc2ccco2)cc1 (stereo not given)	5	22	56*	36*
SMILES	USP30 inh	USP28 inh	USP17 block	USP8 inh
O=C(NCCc1nc2ccccc2n1CCOc1ccccc1Cl)C1CCCCC1	55*	30*	64*	83*
Cc1ncc(-c2ccccn2)c(-c2ccc(CNC(=O)C(C)CN3CCOCC3)cc2)n1 (stereo not given)	-10	-16	-9	-3
O=C(Nc1cccc(C(F)(F)F)c1)c1ccccc1Cc1ccccc1	18	26	35*	18
Cc1ccc(NC(=O)c2noc3c2CCc2sccc2-3)cc1Cl	20	11	13	20
O=C(Nc1ccc(Cl)cc1)C1C2C=CC3(O2)C1C(=O)N(C1CC1)C3C(=O)NC1CCCCC1 (stereo not given)	4	4	36*	14
Cc1ccc2oc(C(=O)NCC(c3ccco3)N3CCCC3)cc(=O)c2c1 (stereo not given)	-4	-1	-10	-1
COc1cccc(NC(=S)Nc2ccc3nc(-c4ccccn4)c(-c4ccccn4)nc3c2)c1	i	-199	-129	-318
O=C(Cn1cncc(-c2nc(-c3ccccc3)cs2)c1=O)NC1CCCC1	49*	36*	67*	21
CN(C)S(=O)(=O)c1ccc(-c2nnc(C(=O)N3CCCCC3)o2)cc1	0	-1	1	-4
CSc1ncccc1C(=O)NC1(O)C(=O)c2ccccc2C1=O	46*	10	95*	83*
Cc1ccc(C)c(Cn2nnc3c(=O)[nH]c(C4CCN(S(=O)(=O)c5ccc(S(=O)(=O)NC6CCCCC6)cc5)CC4)nc32)c1	16	23	1	-120
Cc1ccc(C)c(N(C(C)C(=O)NCc2ccncc2)S(C)(=O)=O)c1 (stereo not given)	35*	17	35*	18
CC1(C)CC(=O)c2ccc(OCc3ccc([N+](=O)[O-])cc3)cc2O1	-11	36*	-4	-58
COc1cc(C)ccc1OCC(=O)Nc1ccc(Oc2ccccc2)cc1	28	18	9	10
CCc1nc(SCC(=O)Nc2cc(OC)ccc2OC)c2oc3ccccc3c2n1	13	8	16	29
CN(C)c1cnc(CC2CCCN(C(=O)c3ccncn3)CC2)cn1 (stereo not given)	-18	-4	0	-2
O=C(CSc1nc2scc(-c3ccco3)c2c(=O)n1-c1ccccc1)Nc1nsc(-c2ccccc2)n1	-187	37*	16	-20
COc1cc2[nH]c3c(N4CCC(C(N)=O)(N5CCCCC5)CC4)ncnc3c2cc1OC	30*	19	11	12
COc1cc2cc3c(nc2cc1OC)OCCN(C1CCCCC1)C3	-372	-157	-119	-109
Cc1c(C(=O)NCc2cccc(Br)c2)oc2c1-c1[nH]ncc1CC2	-29	7	62*	84*
Cc1ccccc1NC(=O)CC1C(=O)N(C2CCCC2)c2nc3ccccc3n21 (stereo not given)	30*	13	16	1
C=C1CCC2[C@](C)(CCC[C@]2(C)C(=O)OC)[C@H]1CCc1ccoc1CNC(CCSC)C(=O)O (stereo not given in full)	-60	-15	28	43*
COc1cc(C(=O)Nc2ncc3c(n2)CC(c2ccc(C)cc2)CC3=O)cc(OC)c1OC (stereo not given)	-1	-4	-10	-9
COc1ccc(CNC(=O)c2ccc(Cl)c(S(=O)(=O)N3CCOCC3)c2)cc1	-35	-14	-19	0
COc1ccc(NS(=O)(=O)c2cc(OC)ccc2NC(=O)c2cc3c(s2)CCC3)cc1	-17	0	31*	-1
SMILES	USP30 inh	USP28 inh	USP17 block	USP8 inh
Nc1ncc(CN2CCc3nc(-c4ccccn4)[nH]c(=O)c3C2)cn1	-5	-22	-48	-283
Cc1ccc2nc(-c3cc4ccc(C)c(C)c4[nH]c3=O)c(NC3CCCC3)n2c1	-18	-2	41*	3
CCOc1ccc(-n2ccnc(SCC(=O)Nc3ccccc3Cl)c2=O)cc1	-37	14	30*	53*
Cc1ccc(CNC(=O)Cn2c(=O)c3sccc3n(CC(=O)Nc3ccc(Br)cc3)c2=O)cc1	26	10	10	23
Clc1ccc2nc(NC3=NCN(CCc4ccccc4)CN3)nc(-c3ccccc3)c2c1	38*	27	-5	9
COc1ccc(-n2c(N(C)C)nc3cc(C(=O)NC4CC4)sc32)cc1	-5	42*	4	0
Cc1cccc(NC(=O)C(C)n2c(C)nc3onc(C)c3c2=O)c1 (stereo not given)	-6	1	0	0
